According to PubChem BioAssay (NCATS):
Several values for one entry are separate records, joined by “and”; a condition that tells them apart may be missing. Equal entries are not always repeated. Records with an inconclusive call do not appear. Entries that show only a call come without a potency. The source holds several records for some structures; these can differ, active in one and inactive in another. Activity calls are given as the source filed them. Unless noted, the call rests on the fitted dose curve; in most records, active means well fitted curve in the direction sought with a large enough effect; inconclusive means small, poorly fitted or top-dose-only effect, or another doubt; inactive means no such curve, though single readings can be large; an effect the other way counts as inactive or inconclusive.

How the values were obtained:
[1] = system: Zika virus NS2B-NS3 protease; assay: Primary screen GU AMC qHTS for Zika virus inhibitors (AID 1347154); further: nearly all actives have a fitted effect of over 70% in size
Outline: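 Fluorogenic AMC-substrate cleavage by noncovalent NS2B-NS3 protease complex (25 nM, pH 8.0 Tris buffer with Tween 20) followed for 15 minutes at room temperature (~20% conversion). Percent inhibition from ex340/em450 signal change, fitted by 4-parameter Hill equation.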

[2] = Counterscreen qHTS for small molecule stabilizers of the endoplasmic reticulum resident proteome: GLuc-NoTag assay (AID 1508627); further: potency means the concentration at half of the fitted maximal effect
Outline: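 Counterscreen line: SH-SY5Y-GLuc-NoTag cells, treated with compound 19 hr before a 4 hr, 100 nM thapsigargin calcium depletion. Secreted Gaussia luciferase in the medium was measured by luminescence after coelenterazine was added (0.07x final), with cells unlysed.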

[3] = Cell Viability qHTS for small molecule stabilizers of the endoplasmic reticulum resident proteome (AID 1508629); conditions: cell viability counter-screen, 100 nM thapsigargin for final 4 h;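 further: compound exposure about 46 h in total before the viability read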; further: potency means the concentration at half of the fitted maximal effect;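 on max response: human SH-SY5Y neuroblastoma cells carrying the GLuc-SERCaMP reporter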
[4] = Confirmatory qHTS for small molecule stabilizers of the endoplasmic reticulum resident proteome: Secreted ER Calcium Modulated Protein (SERCaMP) assay (AID 1508628); further: nearly all actives have a fitted effect of over 40% in size; further: potency means the concentration at half of the fitted maximal effect
Outline: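 Reporter secretion upon ER calcium depletion (100 nM thapsigargin, 4 h, 37C) is measured as medium luminescence with coelenterazine, after 16 h compound pretreatment of SH-SY5Y-GLuc-SERCaMP cells; primary at three concentrations up to 38.3 uM, follow-up at 11 (up to 76.6 uM).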

[5] = target: Cytochrome P450 3A4 (Homo sapiens) (UniProt P08684); assay: qHTS Assay for Inhibitors and Substrates of Cytochrome P450 3A4 (AID 884); further: potency means the concentration at half of the fitted maximal effect; nearly all actives have a fitted effect of over 50% in size
Cytochrome P450 3A4 (Homo sapiens), sequence (P08684 whole entry, looked up): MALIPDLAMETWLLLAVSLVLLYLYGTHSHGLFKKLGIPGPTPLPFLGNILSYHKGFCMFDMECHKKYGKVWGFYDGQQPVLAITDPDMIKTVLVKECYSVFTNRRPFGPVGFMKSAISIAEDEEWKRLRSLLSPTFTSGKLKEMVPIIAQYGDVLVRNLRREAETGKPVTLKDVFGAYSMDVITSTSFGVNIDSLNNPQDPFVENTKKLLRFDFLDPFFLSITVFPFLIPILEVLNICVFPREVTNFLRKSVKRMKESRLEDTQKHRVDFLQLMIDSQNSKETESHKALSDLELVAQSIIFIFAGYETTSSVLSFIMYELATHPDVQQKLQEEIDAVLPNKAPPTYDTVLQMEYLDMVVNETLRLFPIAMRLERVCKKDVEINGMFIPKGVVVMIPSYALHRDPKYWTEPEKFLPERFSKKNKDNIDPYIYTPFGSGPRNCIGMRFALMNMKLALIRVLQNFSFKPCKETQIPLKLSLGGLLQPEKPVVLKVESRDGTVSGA
Outline: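 Luminescent readout of luciferin produced by CYP3A4 (20 nM) dealkylation of Luciferin-PPXE, 25 uM (its KM). NADPH-driven reaction ran 60 min at RT after 10 min compound preincubation; data scaled to 57 uM ketoconazole as 100% inhibition.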

[6] = target: Cytochrome P450 3A4 (Homo sapiens) (UniProt P08684); assay: qHTS Assay for Activators of Cytochrome P450 3A4 (AID 885); further: nearly all actives have a fitted effect of over 65% in size
Outline: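 Luminescent readout of luciferin formed from 25 uM Luciferin-PPXE (KM level) by 20 nM CYP3A4 in 200 mM KPO4, with 60 min NADPH-driven reaction at room temperature after 10 min compound exposure. Ketoconazole (57 uM) defined 100% inhibition.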

[7] = target: Glucocorticoid receptor (Homo sapiens) (UniProt P04150); assay: GR-GFP Redistribution (AID 450;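 active means compounds whose dose series gives a full or clear partial fitted curve of increased nuclear translocation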; further: potency means the concentration at half of the fitted maximal effect); conditions: U2OS GR-GFP nuclear translocation, laser cytometry, 2 h
Glucocorticoid receptor (Homo sapiens), sequence (P04150 whole entry, looked up, the tested form may be a part): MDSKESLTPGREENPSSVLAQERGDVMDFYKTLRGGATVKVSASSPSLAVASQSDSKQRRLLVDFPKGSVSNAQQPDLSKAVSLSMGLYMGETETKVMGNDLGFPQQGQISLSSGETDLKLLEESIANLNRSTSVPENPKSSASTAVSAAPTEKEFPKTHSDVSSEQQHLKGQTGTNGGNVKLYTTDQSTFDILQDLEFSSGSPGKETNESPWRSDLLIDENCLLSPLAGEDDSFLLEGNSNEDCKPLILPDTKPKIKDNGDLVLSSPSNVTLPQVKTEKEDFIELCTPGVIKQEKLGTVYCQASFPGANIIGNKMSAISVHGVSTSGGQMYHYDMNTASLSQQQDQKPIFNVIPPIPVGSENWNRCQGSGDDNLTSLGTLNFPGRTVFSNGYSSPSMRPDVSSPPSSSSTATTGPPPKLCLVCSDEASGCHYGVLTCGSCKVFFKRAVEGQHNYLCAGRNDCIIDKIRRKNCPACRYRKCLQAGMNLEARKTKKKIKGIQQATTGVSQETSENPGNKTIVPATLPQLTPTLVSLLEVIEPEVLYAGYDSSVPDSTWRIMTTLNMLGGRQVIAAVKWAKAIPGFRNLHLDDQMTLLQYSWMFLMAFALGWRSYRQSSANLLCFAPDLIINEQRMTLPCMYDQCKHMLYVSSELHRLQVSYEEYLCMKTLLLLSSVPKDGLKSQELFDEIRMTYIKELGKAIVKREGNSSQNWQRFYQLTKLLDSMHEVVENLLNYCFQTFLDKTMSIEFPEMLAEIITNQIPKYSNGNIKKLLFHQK

[8] = target: Glucocorticoid receptor (Homo sapiens) (UniProt P04150); assay: GR-EFC Redistribution (AID 451; calls by dose curve; further: potency means the concentration at half of the fitted maximal effect); conditions: CHO-K1 GR-EFC translocation, beta-gal luminescence, 2 h
Outline: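 Translocation of GR-ED fusion to nuclear EA restores b-gal, read by luminescence after 1 h room-temperature detection. Engineered CHO-K1 biosensor cells, 1,000/well, exposed 2 h at 37 C to titrations up to 46 uM final.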

[9] = target: Mitogen-activated protein kinase 10 (Mus musculus) (UniProt Q61831); assay: JNK3 AlphaScreen Assay (AID 530; active means well fitted curve in either direction with a large enough effect, not every such curve was filed as active;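 further: kinase came from lysate of stimulated human HepG2 cells; signal reports phosphorylation of biotinylated GST-cJun 1-79 at Ser73 with 10 µM ATP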)
Outline: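 qHTS titrations with 15 min compound pre-incubation before adding ATP (10 uM final). Read-out: AlphaScreen of Ser73-phosphorylated biotin-GST-cJun using HepG2 lysate JNK3 activated by IL-1β and TNFα.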

[10] = target: 3',5'-cyclic-AMP phosphodiesterase 4B (Homo sapiens) (UniProt Q07343); assay: qHTS Assay for Inhibitors of PDE-IV (AID 607; active means well fitted activation curve with a large enough effect in the main read-out, with a control signal flat, not every such curve was filed as active)
3',5'-cyclic-AMP phosphodiesterase 4B (Homo sapiens), sequence (Q07343 whole entry, looked up): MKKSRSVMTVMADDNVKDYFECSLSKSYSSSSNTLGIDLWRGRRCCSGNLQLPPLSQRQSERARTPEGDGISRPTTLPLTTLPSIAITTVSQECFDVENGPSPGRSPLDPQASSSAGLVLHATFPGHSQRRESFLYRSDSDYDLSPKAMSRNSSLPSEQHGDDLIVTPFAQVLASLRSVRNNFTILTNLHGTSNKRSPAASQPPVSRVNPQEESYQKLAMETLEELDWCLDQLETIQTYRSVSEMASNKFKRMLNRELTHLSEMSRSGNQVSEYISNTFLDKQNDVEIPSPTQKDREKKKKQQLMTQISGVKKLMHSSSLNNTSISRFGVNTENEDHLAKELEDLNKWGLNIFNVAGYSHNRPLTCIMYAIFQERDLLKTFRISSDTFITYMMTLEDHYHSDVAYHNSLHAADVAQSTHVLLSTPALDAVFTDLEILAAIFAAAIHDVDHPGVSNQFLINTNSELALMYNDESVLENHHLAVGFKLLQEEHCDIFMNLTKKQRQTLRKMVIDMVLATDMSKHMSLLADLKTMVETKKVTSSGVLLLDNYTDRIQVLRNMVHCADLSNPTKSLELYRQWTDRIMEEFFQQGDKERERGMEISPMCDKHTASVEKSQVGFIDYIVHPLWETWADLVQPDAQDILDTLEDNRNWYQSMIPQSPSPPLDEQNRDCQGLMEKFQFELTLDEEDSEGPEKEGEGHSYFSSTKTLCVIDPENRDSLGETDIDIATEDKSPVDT
Outline: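 Cell-based read-out of cAMP via a modified cyclic nucleotide-gated channel and membrane potential dye (535/590 nm) in HEK293 cells expressing PDE4 endogenously. Compounds tested up to 22.9 uM final; 100 uM RO 20-1724 reference.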

[11] = qHTS Assay for Lipid Storage Modulators (AID 1519; calls by dose curve); conditions: Drosophila S3 cells, BODIPY lipid droplet/cell ratio, laser cytometry, cells loaded with oleic acid
Outline: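 Cells seeded at 5,000 per well were treated with compounds over a concentration series and loaded with oleic acid (400 uM, as added). Lipid droplet fluorescence (488 nm excitation, 500-530 nm channel) was read by laser-scanning cytometry and normalized to 20 uM Triacsin C.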

[12] = target: DNA dC->dU-editing enzyme APOBEC-3G (Homo sapiens) (UniProt Q9HC16); assay: qHTS for inhibitors of Vif-A3G interactions: Validation (AID 588379)
DNA dC->dU-editing enzyme APOBEC-3G (Homo sapiens), sequence (Q9HC16 whole entry, looked up): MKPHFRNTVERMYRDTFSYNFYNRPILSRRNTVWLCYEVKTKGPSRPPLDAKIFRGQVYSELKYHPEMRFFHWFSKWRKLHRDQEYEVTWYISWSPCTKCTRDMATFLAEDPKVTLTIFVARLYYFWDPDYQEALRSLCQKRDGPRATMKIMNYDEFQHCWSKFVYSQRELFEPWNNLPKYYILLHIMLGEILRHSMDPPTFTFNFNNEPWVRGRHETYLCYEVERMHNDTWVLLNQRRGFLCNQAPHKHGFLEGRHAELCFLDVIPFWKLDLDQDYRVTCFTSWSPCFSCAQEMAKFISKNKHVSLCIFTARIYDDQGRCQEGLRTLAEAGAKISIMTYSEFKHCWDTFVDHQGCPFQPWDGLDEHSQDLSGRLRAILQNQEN
Outline: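 Yellow fluorescence (Ex 488, Em 500-530) of Vif-coexpressing HeLa A3G-eYFP cells, scanned by Acumen cytometer, reports blocked A3G degradation. Cells plated at 700/well overnight at 37 deg C before compound addition, then a further overnight compound incubation at 37 deg C.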

[13] = target: Cytochrome P450 1A2 (Homo sapiens) (UniProt P05177); assay: p450-cyp1a2 (AID 410; calls by dose curve; further: potency means the concentration at half of the fitted maximal effect)
Cytochrome P450 1A2 (Homo sapiens), sequence (P05177 whole entry, looked up): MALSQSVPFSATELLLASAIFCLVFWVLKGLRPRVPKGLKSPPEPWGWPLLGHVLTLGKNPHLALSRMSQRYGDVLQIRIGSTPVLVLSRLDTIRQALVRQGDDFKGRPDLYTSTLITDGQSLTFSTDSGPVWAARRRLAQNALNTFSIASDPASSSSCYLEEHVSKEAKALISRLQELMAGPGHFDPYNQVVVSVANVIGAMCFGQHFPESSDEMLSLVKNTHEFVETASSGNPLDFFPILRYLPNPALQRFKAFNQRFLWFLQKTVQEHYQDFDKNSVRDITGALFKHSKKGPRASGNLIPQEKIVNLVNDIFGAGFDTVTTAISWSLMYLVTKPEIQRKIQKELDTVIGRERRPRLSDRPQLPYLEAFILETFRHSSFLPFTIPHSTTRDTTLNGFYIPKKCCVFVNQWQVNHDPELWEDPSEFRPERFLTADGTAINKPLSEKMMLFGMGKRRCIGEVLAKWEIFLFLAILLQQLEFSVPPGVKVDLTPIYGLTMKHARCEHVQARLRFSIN
Outline: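 Luminescent demethylation readout: Luciferin-ME (100uM, equal to Km) turned over by 20nM CYP1A2 for 60 min at room temperature after NADPH regeneration addition, following 10 min compound preincubation. Normalization used 57 uM furafylline as full inhibition.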

[14] = target: Cytochrome P450 2C19 (Homo sapiens) (UniProt P33261); assay: qHTS Assay for Inhibitors and Substrates of Cytochrome P450 2C19 (AID 899); further: potency means the concentration at half of the fitted maximal effect; nearly all actives have a fitted effect of over 60% in size
Cytochrome P450 2C19 (Homo sapiens), sequence (P33261 whole entry, looked up): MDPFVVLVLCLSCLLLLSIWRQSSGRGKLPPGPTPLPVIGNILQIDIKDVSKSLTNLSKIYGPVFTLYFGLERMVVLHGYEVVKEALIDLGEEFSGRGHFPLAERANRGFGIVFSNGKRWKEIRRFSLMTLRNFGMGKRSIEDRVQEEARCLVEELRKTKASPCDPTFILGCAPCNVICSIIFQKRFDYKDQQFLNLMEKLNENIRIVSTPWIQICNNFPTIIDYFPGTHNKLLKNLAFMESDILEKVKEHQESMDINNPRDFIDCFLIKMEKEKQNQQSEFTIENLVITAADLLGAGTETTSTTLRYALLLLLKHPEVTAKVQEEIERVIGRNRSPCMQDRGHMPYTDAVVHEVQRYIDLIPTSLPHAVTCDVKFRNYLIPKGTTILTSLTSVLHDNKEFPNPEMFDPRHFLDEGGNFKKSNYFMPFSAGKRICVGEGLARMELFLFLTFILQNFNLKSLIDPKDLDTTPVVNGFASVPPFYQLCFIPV
Outline: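 Luminescence readout of luciferin formed from 10uM Luciferin-H EGE (KM level) by 5 nM CYP2C19 in 50mM KPO4. 60 min NADPH-driven reaction at 37C after 10 min compound preincubation; data scaled to 57uM ketoconazole inhibition.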

[15] = target: Ubiquitin carboxyl-terminal hydrolase 1 (Homo sapiens) (UniProt O94782); assay: Inhibitors of USP1/UAF1: Pilot qHTS (AID 504865);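 further: rhodamine fluorescence freed from ubiquitin-rhodamine substrate followed over time; top concentration of the series differs between compounds; nearly all actives have a fitted effect of over 35% in size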
Ubiquitin carboxyl-terminal hydrolase 1 (Homo sapiens), sequence (O94782 whole entry, looked up): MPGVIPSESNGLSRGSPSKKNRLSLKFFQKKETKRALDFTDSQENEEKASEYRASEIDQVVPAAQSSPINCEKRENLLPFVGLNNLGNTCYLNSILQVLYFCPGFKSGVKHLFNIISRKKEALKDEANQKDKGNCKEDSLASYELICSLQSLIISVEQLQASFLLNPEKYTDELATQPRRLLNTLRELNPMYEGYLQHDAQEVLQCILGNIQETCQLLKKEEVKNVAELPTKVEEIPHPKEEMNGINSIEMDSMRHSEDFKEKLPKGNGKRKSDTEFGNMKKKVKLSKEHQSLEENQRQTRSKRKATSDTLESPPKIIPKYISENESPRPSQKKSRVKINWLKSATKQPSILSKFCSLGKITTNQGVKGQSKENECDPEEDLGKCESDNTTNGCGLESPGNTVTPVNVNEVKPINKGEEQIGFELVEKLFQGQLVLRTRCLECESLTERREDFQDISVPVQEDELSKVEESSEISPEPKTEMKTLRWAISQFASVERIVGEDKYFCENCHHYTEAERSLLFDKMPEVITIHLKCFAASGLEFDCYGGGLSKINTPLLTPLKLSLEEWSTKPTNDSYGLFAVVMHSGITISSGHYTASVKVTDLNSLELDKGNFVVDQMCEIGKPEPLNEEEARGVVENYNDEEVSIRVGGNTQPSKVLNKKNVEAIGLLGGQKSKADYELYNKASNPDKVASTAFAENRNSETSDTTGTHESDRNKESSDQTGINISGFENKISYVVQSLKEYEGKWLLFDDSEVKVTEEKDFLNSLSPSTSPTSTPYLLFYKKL
Outline: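 Enzyme-free wells gave the negative control, while test wells held 1nM USP1/UAF1 preincubated with compound for 15 min at room temperature. Ub-Rho at 150nM final started the reaction, and fluorescence at 480/540 nm was recorded kinetically.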

[16] = Primary qHTS for small molecule stabilizers of the endoplasmic reticulum resident proteome: Secreted ER Calcium Modulated Protein (SERCaMP) assay (AID 1508630); further: potency means the concentration at half of the fitted maximal effect
Outline: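 The SH-SY5Y reporter protocol was run at 3 concentrations up to 38.3 uM (primary) or 11 concentrations (follow-up): 16 h compound, 100 nM thapsigargin for 4 h, then extracellular luciferase luminescence.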

N=C(N)SCCN=C(N)N
Potency [1]: inactive
Potency [2]: inactive
max response [3]: -2.13% (inactive)

Cc1cc(C)c(N(Cc2ccccc2)S(=O)(=O)c2ccc(OCCNC(=O)c3cc4ccccc4o3)cc2)c(C(=O)NO)c1
Potency [1]: inactive
Potency [4]: inactive

CCOC(=O)NC[C@H](Cc1ccc(OCCc2nc(-c3ccccc3)oc2C)cc1)N/C(C)=C\C(=O)c1ccc(C(F)(F)F)cc1
Potency [5]: 0.794 µM (active)
Potency [6]: inactive
Potency [1]: inactive
Potency [2]: inactive
Potency [4]: 31.6 µM (active)

COc1ccc2c3c1O[C@H]1C[C@H](O)C=C[C@@]31CCN(C)C2
Potency [7]: > 46 µM (inactive)
Potency [8]: > 46 µM (inactive)
Potency [9]: inactive
Potency [10]: inactive
activity change, negative = inhibition ([11]; at 57.5 µM (top of the series)): 3.95% (inactive)
max response ([11]; measured here: cell count channel max response): 9.55%
max response ([11]; measured here: lipid channel max response): 14.8%
Potency [12]: inactive
Potency [1]: inactive
Potency [2]: inactive

NC(=NC1C2CC3CC(C2)CC1C3)Nc1ccc(I)cc1 (stereo not drawn)
Potency [13]: 39.8 µM (active)
Potency [7]: > 46 µM (inactive)
Potency [8]: > 46 µM (inactive)
Potency [9]: inactive
Potency [6]: inactive
Potency [14]: 5.01 µM (active)
Potency [15]: inactive
Potency [12]: inactive
Potency [1]: inactive
Potency [2]: 31.6 µM (active)
Potency [4]: inactive
Potency [3]: 12.6 µM (active)
Potency [16]: inactive and 4.47 µM (active)
